# Screening results (PubChem BioAssay)
# BaF3 parental: parental Ba/F3 cell viability inhibition, counter-screen for JAK2V617F inhibitor project, murine pro-B, CellTiter-Glo luminescence | AID 1486, 2009 | 220,000 compounds, 1.1% hits | CellTiter-Glo ATP luminescence | inhibition, % at 5.6 µM;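 active = inhibition above a per-campaign cutoff, the mean inhibition of all tested compounds plus 3 SD, cut at about 27% in these data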
# Ba/F3 V617F tox: reduced viability of JAK2V617F-dependent Ba/F3 cells, primary screen, JAK2V617F inhibitor project, cell-based, Ba/F3 EpoR-JAK2V617F, luminescence; ATP luminescence; inhibition, % at 5.6 µM; 220,000 compounds, 1.1% hits; AID 1446, 2008;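 active = inhibition above the campaign mean plus 3 SD over all tested compounds, cut at about 24% in these data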;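 note: cytokine-independent growth of Ba/F3 cells driven by EpoR plus mutant JAK2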
# KLF5 inh: KLF5 expression inhibitors, primary screen, DLD-1 cells, luminescence. DLD-1 KLF5 promoter-luciferase reporter. inhibition, % at 5 µM. 290,000 compounds, 0.23% hits. AID 1700, 2009;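 active = inhibition above a per-plate limit of that plate's mean compound inhibition plus 3 SD, cut at about 60% in these data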;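 note: higher means less KLF5 promoter-driven luciferase light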
# IEC-6 tox-1: cytotoxicity in IEC-6 intestinal epithelial cells, primary screen, cytotoxicity control for KLF5 inhibitor project, cell-based, luminescence; AID 1825, 2009; 290,000 compounds, 0.78% hits; IEC-6 cytotoxicity, luminescence viability; inhibition, % at 5 µM; in the data active = inhibition above about 22%
# APP 5UTR inh: inhibitors of APP translation via 5'UTR reporter, primary screen, APP 5'UTR luciferase, SH-SY5Y cells; SH-SY5Y APP 5'UTR-luciferase reporter, luminescence; inhibition, % at 2 µM; 190,000 compounds, 0.82% hits;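 active = inhibition above a set limit, derived from the sample mean plus 3 SD, cut at about 45% in these data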
# KLF5 inh confirm: KLF5 expression inhibitors, confirmation, DLD-1 cells, luminescence; shares compounds with KLF5 inh; DLD-1 KLF5 promoter firefly luciferase reporter; inhibition, % at 4 µM; 610 compounds, 79% hits; AID 1834, 2009;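 active = inhibition above a set limit taken from the earlier primary screen, cut at about 63% in these data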
# IEC-6 tox-2: cytotoxicity in rat IEC-6 cells, cytotoxicity control for KLF5 inhibitor project, cell-based, luminescence, triplicate; shares compounds with KLF5 inh; IEC-6 rat intestinal cells, viability luminescence; inhibition, % at 4 µM; 610 compounds, 56% hits; in the data active = inhibition above about 23%;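 note: cells exposed to compounds for 48 hours before viability read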
# Hits are given with their value; – = inactive; · = no result shown. Only some compounds are listed: those with a hit (about 1.9% of all), similar ones and a draw of the others.
SMILES,BaF3 parental,Ba/F3 V617F tox,KLF5 inh,IEC-6 tox-1,APP 5UTR inh,KLF5 inh confirm,IEC-6 tox-2
CC(=O)CSc1ccc(-c2nc3cc(C)c(C)cc3[nH]2)cn1,–,–,64.1,–,–,72.7,–
Oc1cccc2ccc(Nc3ccccn3)nc12,75.6,97.5,104.8,–,79.7,102.5,–
O=C(CSc1nnnn1-c1ccc(C(=O)O)cc1)NC1CC1,·,·,–,–,·,·,·
COc1ccc(OC)c(S(=O)(=O)NC2CCCCNC2=O)c1 (stereo unspecified),·,·,–,–,·,·,·
CC(C)[C@H](NC(=O)C1CCN(C(=O)[C@@H]2CCCN2)CC1)C(=O)NCc1ccc(F)cc1,·,·,–,–,·,·,·
Clc1ccccc1/C=C/c1nc(-c2ccccn2)no1,–,–,72.3,–,·,73.0,–
CCC(C(=O)NC1CCCCCC1)n1nc(C)c2c(C)n(-c3ccccc3)nc2c1=O (stereo unspecified),·,·,–,–,·,·,·
CCc1ccc(-c2nc(CS(=O)CC(=O)NCc3ccco3)c(C)o2)cc1 (stereo unspecified),·,·,–,–,·,·,·
COc1ccc(OCc2cc(-c3ccc(Cl)cc3)no2)cc1,–,–,–,–,–,·,·
CCn1c(SCc2nc(-c3ccccc3)no2)nnc1-c1ccco1,–,–,–,–,–,·,·
COc1ccc(C(=O)Nc2nc3ccccc3[nH]2)cc1,·,·,65.4,–,·,–,–
COc1ccc(OC)c(C2C3=C(COC3=O)Nc3cc4c(cc32)OCO4)c1 (stereo unspecified),91,96,88,94,95,92,82
O=C(NCCc1ccccc1)c1ccc2c(c1)OCO2,·,·,62.7,–,·,–,–
COc1cc(C(=O)c2cocc2C(=O)c2ccc3c(c2)OCO3)cc(OC)c1OC,78,71,63,77,·,76,54
O=C(Nc1cccnc1)c1cccs1,87.5,45.7,72.2,–,–,69.7,–
CCNC(=S)NNC(=O)c1cc(-c2ccc(OCC)cc2)nc2ccccc12,31,24,81,–,–,79,–
Cc1ccc2occ(/C=N/NC(=O)c3ccccc3O)c(=O)c2c1,·,·,64,–,·,–,–
O=C(Nc1cccc(O)c1)c1cc(-c2ccc3c(c2)OCO3)on1,·,·,83.4,–,·,71.8,–
Cc1ccc(C(=O)Nc2nc3ccccc3[nH]2)cc1,·,·,85.6,–,·,66.0,–
O=C(Cn1nc(Cc2cccnc2)c2ccccc2c1=O)Nc1ccccc1F,–,–,–,–,·,·,·
CCN1CCN(c2c(Cl)cccc2NC(=O)c2ccc([N+](=O)[O-])o2)CC1,·,·,–,–,·,·,·
Cc1ccc(/C=C2/SC(=S)N(CCCC(=O)Nc3ccc(O)cc3)C2=O)cc1,–,–,67,–,63,107,–
CCC(=O)Nc1ccc(NC(=S)NC(=O)Cc2ccccc2)cc1,–,–,–,–,–,·,·
O=C(N/N=C/c1cccc(O)c1)c1ccc2c(c1)OCCO2,·,·,–,–,·,·,·
CNc1nc(-c2ccc3c(c2)CCN3C(=O)CC(C)(C)C)c(C)s1,–,–,–,–,–,·,·
SMILES,BaF3 parental,Ba/F3 V617F tox,KLF5 inh,IEC-6 tox-1,APP 5UTR inh,KLF5 inh confirm,IEC-6 tox-2
COc1cccc(NC(=O)[C@H](CC(C)C)NC(=O)N2CCn3c2nc2ccccc23)c1,·,·,–,–,·,·,·
Cc1ccc(C(=O)Nc2cnc3ccccc3c2)cc1,–,–,96.9,–,–,104.6,–
CCOc1ccc(NC(=O)Nc2cccc(C(=O)O)c2)cc1,–,–,94.3,–,70.4,101.2,–
COc1ccc(S(=O)(=O)N2c3ccccc3OCC2C)cc1 (stereo unspecified),73,72,84,79,96,79,59
CC(NC(=S)Nc1ccccc1C(F)(F)F)C1CC2CCC1C2 (stereo unspecified),–,–,–,–,–,·,·
CCOC(=O)N1CCC(N2Cc3cccc(C(=O)Nc4ccc(N(CC)CC)cc4C)c3C2=O)CC1,·,·,–,–,·,·,·
O=C(Nc1ccc(Cl)cc1)Nc1cccc(C(=O)O)c1,–,–,65.6,–,–,72.4,–
Cc1ccc(NC(=S)N(CCCN2CCN(C)CC2)Cc2cccs2)cc1,–,–,–,–,–,·,·
CC(C)(C)c1ccc(-c2noc(CCC(=O)NCc3ccco3)n2)cc1,–,–,62,–,68,65,–
COc1cc(C(=O)N/N=C(\C)c2ccccn2)cc(OC)c1OC,·,·,83.5,95.5,·,–,35.0
Oc1ccc(-c2nc(-c3ccc(O)c(O)c3)cs2)cc1,81,88,69,–,94,–,–
